From the supplement of paper PMC6555819

How the values were obtained:
Assay in all cases: PBM binding z-score (relative to random genomic background probes); higher = stronger binding; sequences stand for … in GC…GCGATTGACAGCGTAGAATGAAGG
[1] = tested on: FXR:RXRa (NR concentration 270 nM, RXRa partner concentration 90 nM)
In short: (§1)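 Ligand-free nuclear receptor dimers were bound for 1 h to custom Agilent 4×180K protein-binding microarrays. Detection used antibodies against each partner (one per run). Binding z-scores rest on regression-normalized fluorescence, with random background probes as the reference.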

[2] = tested on: LXRa:RXRa (NR concentration 270 nM, RXRa partner concentration 90 nM)
In short: as §1

[3] = tested on: LXRa homodimer (NR concentration 270 nM)
In short: as §1

[4] = tested on: LXRb:RXRa (NR concentration 270 nM, RXRa partner concentration 90 nM)
In short: as §1

[5] = tested on: LXRb homodimer (NR concentration 270 nM)
In short: as §1

[6] = tested on: PPARa:RXRa (NR concentration 270 nM, RXRa partner concentration 90 nM)
In short: as §1

[7] = tested on: PPARg:RXRa (NR concentration 180 nM, RXRa partner concentration 90 nM)
In short: as §1

[8] = tested on: PPARg:RXRa 270nM:90nM, anti-RXR (NR concentration 270 nM, RXRa partner concentration 90 nM)
In short: as §1

[9] = tested on: PPARg:RXRa 30nM:10nM, anti-RXR (NR concentration 30 nM, RXRa partner concentration 10 nM)
In short: as §1

[10] = tested on: PPARg:RXRa 90nM:30nM, anti-RXR (NR concentration 90 nM, RXRa partner concentration 30 nM)
In short: as §1

[11] = tested on: PPARg:RXRa DBDmut IVT, anti-RXR (DBD mutation: RXRa K156A/R161A, NR concentration 270 nM, RXRa partner concentration 90 nM)
In short: as §1

[12] = tested on: PPARg:RXRa IVT, anti-PPARg (NR concentration 270 nM, RXRa partner concentration 90 nM)
In short: as §1

[13] = tested on: PPARg DBDmut:RXRa IVT, anti-PPARg (DBD mutation: PPARg1 K132A/R137A, NR concentration 270 nM, RXRa partner concentration 90 nM)
In short: as §1

[14] = tested on: PPARg DBDmut IVT, anti-PPARg (DBD mutation: PPARg1 K132A/R137A, NR concentration 270 nM)
In short: as §1

[15] = tested on: PPARg homodimer (NR concentration 180 nM)
In short: as §1

[16] = tested on: PXR:RXRa (NR concentration 270 nM, RXRa partner concentration 90 nM)
In short: as §1

[17] = tested on: PXR homodimer (NR concentration 270 nM)
In short: as §1

[18] = tested on: RARa:RXR (NR concentration 270 nM, RXRa partner concentration 90 nM)
In short: as §1

[19] = tested on: RARa homodimer (NR concentration 270 nM)
In short: as §1

[20] = tested on: RARb:RXRa (NR concentration 270 nM, RXRa partner concentration 90 nM)
In short: as §1

Sequence | PBM binding z-score [1] | PBM binding z-score [2] | PBM binding z-score [3] | PBM binding z-score [4] | PBM binding z-score [5] | PBM binding z-score [6] | PBM binding z-score [7] | PBM binding z-score [8] | PBM binding z-score [9] | PBM binding z-score [10] | PBM binding z-score [11] | PBM binding z-score [12] | PBM binding z-score [13] | PBM binding z-score [14] | PBM binding z-score [15] | PBM binding z-score [16] | PBM binding z-score [17] | PBM binding z-score [18] | PBM binding z-score [19] | PBM binding z-score [20]
CCTGCTAGGTCAATGGTCCGCTAAAGCAGCTCGC | 2.77 | 2.19 | -0.135 | 1.19 | -0.102 | 2.6 | 2.12 | 2.94 | 0.46 | 1.87 | 4.03 | 3.49 | -0.758 | -0.248 | 0.967 | 0.521 | -0.206 | 1.27 | -0.566 | 3.68
CCTAGAAGGCCAATCTGGGTCACTCAAGGCTTGA | 1.99 | 3.1 | -0.29 | 2.04 | -0.793 | 3.72 | 2.93 | 2.57 | 0.176 | 1.97 | 3.74 | 4.78 | -0.238 | -1.07 | 1.21 | 1.86 | -0.344 | 2.12 | 0.185 | 2.4
TCATACAGGTAAACAGGTGAAAGTCCGTAAGTTA | 0.989 | 1.11 | 0.506 | 1.2 | 0.202 | 2.18 | 1.6 | 3.16 | 4.13 | 3.71 | 3.22 | 2.7 | 0.361 | 1.11 | 1.16 | 1.03 | 0.792 | 1.42 | 1.16 | 0.895
GCTTACGGCTCAAAGGTTATAGCATGAATAGAAT | 0.876 | 1.45 | 0.0597 | 1.7 | -0.639 | 2.62 | 2.18 | 3.88 | 1.46 | 3.1 | -0.386 | 0.149 | -0.0168 | 0.142 | 0.0753 | 1.47 | -0.195 | 2.06 | 0.137 | 1.21
TTACCAAGGTGAGCTGAGGTCGTTGATCCAACTC | 2.68 | 1.31 | -0.429 | 0.771 | -0.932 | 1.75 | 0.0695 | 0.731 | -0.00962 | 0.482 | 1.28 | 2.17 | -0.497 | -0.723 | -0.21 | 4.78 | 0.329 | 1.72 | -1.01 | 1.93
ATATGTAGTTTAAGGGTCATTCAGGTTGGTTCGC | 4.61 | 4.11 | 2.99 | 4.07 | 1.53 | 5.03 | 6.25 | 6.64 | 5.02 | 6.74 | 1.53 | 3.45 | 1.66 | 1.44 | 3.5 | 5.01 | 3.06 | 4.34 | 2.87 | 3.42
GCGAGTGGGGCAAAGCAGGTTACCATAAGGTTGG | 0.592 | 0.51 | -0.115 | 0.552 | -0.338 | 1.36 | 0.889 | 1.12 | -0.171 | 0.35 | 3.82 | 2.88 | -0.867 | -0.658 | 0.436 | 0.562 | -0.254 | 0.873 | 0.0402 | 1
AGTCAAAGTTCACTAGGTATCGTAAGATTCAGCT | 4.92 | 5.04 | 3.27 | 2.98 | 1.09 | 4.19 | 6.03 | 5.82 | 2.96 | 5.12 | 1.2 | 3.6 | 1.14 | 1.1 | 2.46 | 4.04 | 3.44 | 2.8 | 1.06 | 4.7
CAAACTAGTTCACAGAGGTCAAAGTCCGTGCGTA | 5.85 | 6.23 | 7.12 | 5.68 | 2.36 | 5.3 | 3.87 | 5.02 | 2.33 | 4.18 | 2.43 | 3.25 | 0.945 | 0.72 | 4.3 | 7.16 | 14.3 | 7.22 | 2.73 | 4.46
